Compounds without any hit were thinned out: in the full panel of roughly 83,000, 20% have a hit.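 Single-dose data. Exposure time 48 hours. Values below 10 considered active.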 The source made the active and inactive calls.

The experiment has as its system HL-60(TB) leukemia. As to the kind of experiment: NCI-60 one-dose screen, 48 h (100 = growth as untreated, 0 = no growth, -100 = all killed). The conditions noted are these: 10 µM unless noted.
In the case of `C/C(=N\NC(=O)CSc1nc2sc3c(c2c(=O)n1-c1ccccc1)CCC(C)C3)c1ccc(Cl)cc1` (configuration not stated), the growth is 3.75% (active).

Consider `C/C(=N/N)c1nnn(-c2ccc(Br)cc2)c1C`, for which the growth is 102% (inactive).

As for `O=C1[C@H]2Cc3c([nH]c4ccccc34)[C@H](c3ccc(Cl)cc3)N2C(=O)CN1C1CCN(CC2CCCCC2)CC1`, the growth is 47.2% (inactive).

Turning to `COc1cc(CNC(=O)Cc2ccccc2[N+](=O)[O-])ccc1OCC(=O)NO`, the growth is 118% (inactive).

Regarding `O=C(CCN1C(=O)/C(=C/c2ccccc2)SC1=S)N1CCOCC1`, the growth is 89.3% (inactive).

For the molecule `COc1ccc(-c2nn3c(-c4ccccc4F)nnc3s2)cc1`, the growth was 47.7% (inactive).

Consider `COc1ccc(Cn2cc3c(c2-c2cc(OC)c(OC)c(OC)c2)CCCc2cnoc2-3)cc1N`, for which the growth was -9.82% (active).

As for `C#C[C@]1(O)CC[C@H]2[C@@H]3CC=C4c5sc(Nc6cc(OC)ccc6OC)nc5CC[C@]4(C)[C@H]3CC[C@@]21C`, the growth was -5.2% (active).

With `CC1=C(C)C(=O)C(Nc2cccc(C(F)(F)F)c2)=C(Br)C1=O`, the growth was 54.7% (inactive).

With `O=C(NNc1nc2cc(F)c(F)cc2n2c(CN3CC4CNCC4C3)ccc12)c1ncccn1` (configuration not stated), the growth is -30.7% (active).

Take `CCc1ccc(NC(=O)N[C@@H](Cc2cccc(F)c2)C(=O)N[C@@H]2C(=O)N3CCC[C@H]3C(=O)N3CCCC[C@H]3C(=O)N[C@@H](CO)C(=O)N3C[C@H](C)C[C@H]3C(=O)O[C@H]2C)c(F)c1`: the growth is 13.3% (inactive).

Turning to `COc1cc(/C=C/C(=O)c2ccc(C)cc2)ccc1Oc1nc(NCCO)nc(N2CCOCC2)n1`, the growth is -26.7% (active).

Turning to `CCN(CC)c1ccc(/C=N/NC(=O)c2ccc(S(N)(=O)=O)cc2)c(O)c1`, the growth is 1.26% (active).

Consider `C#Cc1nc(C(C)=O)cs1`, for which the growth was 100% (inactive).

As for `N[C@@H](Cc1cn(-c2ccnc3ccccc23)nn1)C(=O)O`, the growth was 110% (inactive).

For the molecule `COc1ccc(-c2ccnc3c(C#N)c(Nc4ccccc4)nn23)cc1OC`, the growth is 71.1% (inactive).

With `Cn1ncc2c(C(=O)c3ccc(F)cc3)nc(C(C)(C)C)nc21`, the growth is 91.2% (inactive).

As to `COc1ccc(-n2c(SCc3n[nH]c(=S)o3)nc3ccc(Cl)cc3c2=O)cc1`, the growth was 109% (inactive).

Regarding `CN(C)c1ncc(/C=C2\SC(=S)N(Cc3ccccc3Cl)C2=O)s1`, the growth was 94% (inactive).

For the molecule `C#CCOc1ccc(C(Nc2ccc(Cl)cc2)c2nnnn2C2CCCCC2)cc1` (configuration not stated), the growth is 83.8% (inactive).

For `O=C(CN1C(=O)CSC1=O)Nc1ccc(C(=O)/C=C/c2cc3ccccc3nc2Cl)cc1`, the growth is 71.9% (inactive).

Take `COc1ccc(C(=O)CSc2nc3c(c(Nc4ccc(S(N)(=O)=O)cc4)n2)CCCC3)cc1`: the growth is 101% (inactive).

On to `Clc1ccc2c(NCCCN3CCOCC3)c3oc4ccc(Cl)cc4c3nc2c1`, for which the growth was 67.7% (inactive).

Take `COc1cc2c3c(cc4c5c(ccc4c3c1OC)OCO5)N(CCN(C)C)C2=O`: the growth was -17.1% (active).

Consider `NS(=O)(=O)c1ccc(-n2cc(CC=O)nn2)cc1`, for which the growth is 105% (inactive).

On to `CN(C)c1ccc(/C=c2\sc3nc4ccccc4n3c2=O)cc1`, for which the growth is 94.7% (inactive).

With `NS(=O)(=O)c1ccc(Nc2nc(N/N=C/c3ccc(C(F)(F)F)cc3)nc(Nc3ccccc3)n2)cc1`, the growth is 48.9% (inactive).

In the case of `CN(Cc1ccccc1)S(=O)(=O)/N=C1\NC(=O)NC1=C(Cl)Cl`, the growth is -29.8% (active).

`CN(C)CC(=O)Nc1nc(-c2cccc(NS(=O)(=O)c3cccc4c(N(C)C)cccc34)c2)cs1`: the growth was 80.8% (inactive).

For `CC1(C)CC[C@]2(C(=O)N3CCOCC3)CC[C@]3(C)C(=CC[C@@H]4[C@@]5(C)C/C(=C/c6ccco6)C(=O)C(C)(C)[C@@H]5CC[C@]43C)[C@@H]2C1`, the growth was 57.2% (inactive).

For `NC(=O)c1ncn2c(=O)n(CCF)nnc12`, the growth was 29.6% (inactive).

Regarding `COc1ccc2[nH]cc(-c3nc(N)nnc3-c3cn(C)c4ccc(Br)cc34)c2c1`, the growth is -26.6% (active).

In the case of `COC(=O)c1ccc(NC2=C(Cl)C(=O)C(C)=C(C)C2=O)cc1`, the growth is 41.3% (inactive).

Consider `N/C(=N\c1nc2c(Br)cccc2s1)C(Br)Br`, for which the growth was 7% (active).

With `Cc1ccc(C(=O)NN2C(=O)/C(=C/C=C/c3ccco3)SC2=S)cc1`, the growth is 30.4% (inactive).

Take `CN1CCN(c2nc(-c3csc(-c4ccncc4)n3)cc3ccccc23)CC1`: the growth is 32.2% (inactive).

`CNC(=O)c1cc(-c2ccc(NC(=O)Nc3ccc(N4CCOCC4)c(C(F)(F)F)c3)cc2)nc2cccnc12`: the growth is 25.2% (inactive).

(Values after PubChem BioAssay (NCI).)
